# Results filed as inconclusive are left out. The source made the active and inactive calls. How the source made its calls: active means hit-call score of the fitted dose curve at least 0.9, where 1 is the maximum; inconclusive means response in the unintended direction; inactive means score below 0.9.
# Experiments:
# [1] = target: guinea pig Opioid, Kappa 1 Receptor (OpiateK), OPRK1 (gene 100135587) (UniProt P41144); test: NVS_GPCR_gOpiateK: NovaScreen (NVS) G Protein-Coupled Receptor Assay for guinea pig Opioid, Kappa 1 Receptor (OpiateK) (AID 2283252);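 further: radioligand displacement from kappa opioid receptor in guinea pig cerebellar membranes; active means reduced radioligand binding relative to DMSO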
# Sequence of guinea pig Opioid, Kappa 1 Receptor (OpiateK), OPRK1 (gene 100135587) (P41144 whole entry, looked up): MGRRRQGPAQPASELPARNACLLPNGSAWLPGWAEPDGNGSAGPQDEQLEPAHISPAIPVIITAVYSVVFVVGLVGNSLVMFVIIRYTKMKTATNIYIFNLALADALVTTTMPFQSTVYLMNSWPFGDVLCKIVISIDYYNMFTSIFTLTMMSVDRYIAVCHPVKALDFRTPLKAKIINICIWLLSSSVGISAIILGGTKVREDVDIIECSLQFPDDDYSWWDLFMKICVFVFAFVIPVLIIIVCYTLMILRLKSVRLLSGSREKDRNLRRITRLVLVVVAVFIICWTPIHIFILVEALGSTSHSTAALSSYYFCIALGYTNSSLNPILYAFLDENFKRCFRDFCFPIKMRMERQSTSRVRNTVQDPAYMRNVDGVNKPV
# Summary of the method: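 Guinea pig cerebellar membranes were incubated with a radioligand for 2 h after compound addition; bound radioactivity was read by filter-based scintillation counting. Loss of specific binding relative to DMSO baseline defined activity; primary screen at 25 uM in duplicate.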
# [2] = target: human Adenosine A1 Receptor (AdoRA1), ADORA1 (gene 134) (UniProt P30542); test: NVS_GPCR_hAdoRA1: NovaScreen (NVS) G Protein-Coupled Receptor Assay for human Adenosine A1 Receptor (AdoRA1) (AID 2283254)
# Sequence of human Adenosine A1 Receptor (AdoRA1), ADORA1 (gene 134) (P30542 whole entry, looked up): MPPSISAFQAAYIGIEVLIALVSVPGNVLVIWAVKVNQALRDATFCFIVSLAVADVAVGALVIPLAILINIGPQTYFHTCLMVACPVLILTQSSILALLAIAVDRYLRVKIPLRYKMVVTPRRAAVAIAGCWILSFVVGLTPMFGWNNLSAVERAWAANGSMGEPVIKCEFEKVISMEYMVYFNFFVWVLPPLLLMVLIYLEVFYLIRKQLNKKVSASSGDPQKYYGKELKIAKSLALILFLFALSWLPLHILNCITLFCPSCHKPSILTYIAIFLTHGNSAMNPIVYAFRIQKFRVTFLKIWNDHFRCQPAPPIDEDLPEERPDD
# Summary of the method: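 Radioligand competition binding on human cortical membranes, 1 h after compound addition; bound radioactivity read by filtration and scintillation counting. Loss of signal versus DMSO baseline scored as displacement; primary screen duplicate at 25 uM, actives retested in concentration series.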
# [3] = target: human Adenosine A2a Receptor (AdoRA2a), ADORA2A (gene 135) (UniProt P29274); test: NVS_GPCR_hAdoRA2a: NovaScreen (NVS) G Protein-Coupled Receptor Assay for human Adenosine A2a Receptor (AdoRA2a) (AID 2283256)
# Sequence of human Adenosine A2a Receptor (AdoRA2a), ADORA2A (gene 135) (P29274 whole entry, looked up): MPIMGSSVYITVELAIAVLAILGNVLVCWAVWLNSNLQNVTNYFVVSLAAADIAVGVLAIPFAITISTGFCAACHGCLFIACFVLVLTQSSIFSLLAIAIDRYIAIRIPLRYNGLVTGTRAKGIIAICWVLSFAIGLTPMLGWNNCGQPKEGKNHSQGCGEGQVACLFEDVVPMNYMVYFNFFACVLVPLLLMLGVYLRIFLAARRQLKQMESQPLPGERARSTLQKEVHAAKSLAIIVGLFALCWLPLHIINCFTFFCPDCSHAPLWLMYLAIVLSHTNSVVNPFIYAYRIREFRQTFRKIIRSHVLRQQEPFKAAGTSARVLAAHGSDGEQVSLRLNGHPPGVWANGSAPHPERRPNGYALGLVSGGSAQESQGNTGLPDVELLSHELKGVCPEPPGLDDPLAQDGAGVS
# Summary of the method: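 Cell-free radioligand binding on membranes from HEK293 expressing the receptor; competitive displacement read 1.5 h after dosing by filter-based scintillation counting. Primary screen in duplicate at 25 uM; actives followed in concentration series, with DMSO as baseline.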
# [4] = target: human Serotonin, 5-Hydroxytryptamine Receptor 6 (5HT6), HTR6 (gene 3362) (UniProt P50406); test: NVS_GPCR_h5HT6: NovaScreen (NVS) G Protein-Coupled Receptor Assay for human Serotonin, 5-Hydroxytryptamine Receptor 6 (5HT6) (AID 2283253)
# Sequence of human Serotonin, 5-Hydroxytryptamine Receptor 6 (5HT6), HTR6 (gene 3362) (P50406 whole entry, looked up): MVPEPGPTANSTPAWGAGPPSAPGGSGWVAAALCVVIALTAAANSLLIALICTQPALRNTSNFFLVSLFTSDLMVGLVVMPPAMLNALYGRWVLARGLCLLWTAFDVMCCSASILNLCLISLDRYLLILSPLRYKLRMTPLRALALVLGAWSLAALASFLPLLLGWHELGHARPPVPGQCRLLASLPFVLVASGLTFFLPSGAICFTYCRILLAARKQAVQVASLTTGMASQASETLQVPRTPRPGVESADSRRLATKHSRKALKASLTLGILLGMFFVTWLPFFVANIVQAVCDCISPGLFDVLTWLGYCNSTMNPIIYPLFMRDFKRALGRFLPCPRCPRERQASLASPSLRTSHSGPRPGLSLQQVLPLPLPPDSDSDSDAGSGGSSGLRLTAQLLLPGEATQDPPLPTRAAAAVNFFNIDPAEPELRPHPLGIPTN
# Summary of the method: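 Radioligand binding to 5HT6 in HEK293-derived membranes, cell-free, 1 h after dosing; bound ligand measured by filter-based scintillation counting. Primary screen in duplicate at 25 uM; actives retested in concentration series.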
# [5] = target: human Serotonin, 5-Hydroxytryptamine Receptor 7 (5HT7), HTR7 (gene 3363) (UniProt P34969); test: NVS_GPCR_h5HT7: NovaScreen (NVS) G Protein-Coupled Receptor Assay for human Serotonin, 5-Hydroxytryptamine Receptor 7 (5HT7) (AID 2283255);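 further: hits reduce specific radioligand binding relative to DMSO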
# Sequence of human Serotonin, 5-Hydroxytryptamine Receptor 7 (5HT7), HTR7 (gene 3363) (P34969 whole entry, looked up): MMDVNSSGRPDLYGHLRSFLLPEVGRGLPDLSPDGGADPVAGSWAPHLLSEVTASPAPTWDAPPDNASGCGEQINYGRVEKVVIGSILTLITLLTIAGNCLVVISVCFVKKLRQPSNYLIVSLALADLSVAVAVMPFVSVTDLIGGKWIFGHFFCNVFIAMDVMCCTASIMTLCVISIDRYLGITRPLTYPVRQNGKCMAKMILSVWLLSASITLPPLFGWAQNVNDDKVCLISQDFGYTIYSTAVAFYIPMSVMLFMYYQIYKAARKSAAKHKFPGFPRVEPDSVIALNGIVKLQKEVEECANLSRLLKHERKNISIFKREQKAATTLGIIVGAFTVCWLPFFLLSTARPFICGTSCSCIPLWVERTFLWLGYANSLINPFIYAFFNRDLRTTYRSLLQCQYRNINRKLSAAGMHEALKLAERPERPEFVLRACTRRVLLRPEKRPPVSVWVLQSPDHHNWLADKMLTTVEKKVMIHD
# Summary of the method: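 Radioligand displacement on membranes from CHO cells expressing human 5HT7, 1 h incubation, filter-based scintillation counting. Primary screen used a single 25 uM concentration in duplicate; actives were followed up in concentration series.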
# [6] = target: human Dopamine Receptor D4.4 (DRD4.4), DRD4 (gene 1815) (UniProt P21917); test: NVS_GPCR_hDRD4.4: NovaScreen (NVS) G Protein-Coupled Receptor Assay for human Dopamine Receptor D4.4 (DRD4.4) (AID 2283264)
# Sequence of human Dopamine Receptor D4.4 (DRD4.4), DRD4 (gene 1815) (P21917 whole entry, looked up): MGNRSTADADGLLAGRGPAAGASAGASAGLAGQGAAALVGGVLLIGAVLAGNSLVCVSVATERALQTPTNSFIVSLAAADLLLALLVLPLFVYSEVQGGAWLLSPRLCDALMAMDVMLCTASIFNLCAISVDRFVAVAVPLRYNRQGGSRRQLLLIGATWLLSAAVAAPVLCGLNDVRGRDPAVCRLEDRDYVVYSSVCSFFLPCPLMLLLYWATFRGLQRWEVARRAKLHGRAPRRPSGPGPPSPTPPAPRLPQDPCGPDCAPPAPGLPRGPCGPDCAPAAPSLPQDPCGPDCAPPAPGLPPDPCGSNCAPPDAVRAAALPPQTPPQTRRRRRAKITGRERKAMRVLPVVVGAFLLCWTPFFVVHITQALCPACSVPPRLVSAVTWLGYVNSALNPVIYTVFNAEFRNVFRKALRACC
# Summary of the method: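 Radioligand displacement on human DRD4.4 from CHO-derived membranes, 1 hour incubation, bound counts read by filtration and scintillation. Primary screen in duplicate at 25 uM; actives followed up in concentration series.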
# [7] = target: human Dopamine Receptor D2 (DRD2), DRD2 (gene 1813) (UniProt P14416); test: NVS_GPCR_hDRD2s: NovaScreen (NVS) G Protein-Coupled Receptor Assay for human Dopamine Receptor D2 (DRD2) (AID 2283266)
# Sequence of human Dopamine Receptor D2 (DRD2), DRD2 (gene 1813) (P14416 whole entry, looked up): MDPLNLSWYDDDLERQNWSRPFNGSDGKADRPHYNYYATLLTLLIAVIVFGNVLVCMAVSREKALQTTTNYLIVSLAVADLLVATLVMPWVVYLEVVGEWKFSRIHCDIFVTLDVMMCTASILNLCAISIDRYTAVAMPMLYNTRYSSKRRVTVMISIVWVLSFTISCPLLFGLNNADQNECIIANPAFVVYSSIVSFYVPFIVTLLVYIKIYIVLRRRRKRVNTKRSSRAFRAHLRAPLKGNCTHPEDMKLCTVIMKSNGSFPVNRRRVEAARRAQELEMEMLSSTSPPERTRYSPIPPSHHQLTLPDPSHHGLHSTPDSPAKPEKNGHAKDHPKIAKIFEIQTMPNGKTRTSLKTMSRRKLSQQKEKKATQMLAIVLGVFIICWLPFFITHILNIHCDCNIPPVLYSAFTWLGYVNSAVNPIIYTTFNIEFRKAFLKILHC
# Summary of the method: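 Radioligand displacement used human DRD2 membranes extracted from CHO cells and was read by filter-based scintillation counting after 1.5 hours. Primary screening was in duplicate at 25 uM. Loss of signal versus DMSO was fitted, with concentration series in follow-up.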
# [8] = target: human Adrenergic, Beta 1 Receptor (Adrb1), ADRB1 (gene 153) (UniProt P08588); test: NVS_GPCR_hAdrb1: NovaScreen (NVS) G Protein-Coupled Receptor Assay for human Adrenergic, Beta 1 Receptor (Adrb1) (AID 2283258)
# Sequence of human Adrenergic, Beta 1 Receptor (Adrb1), ADRB1 (gene 153) (P08588 whole entry, looked up): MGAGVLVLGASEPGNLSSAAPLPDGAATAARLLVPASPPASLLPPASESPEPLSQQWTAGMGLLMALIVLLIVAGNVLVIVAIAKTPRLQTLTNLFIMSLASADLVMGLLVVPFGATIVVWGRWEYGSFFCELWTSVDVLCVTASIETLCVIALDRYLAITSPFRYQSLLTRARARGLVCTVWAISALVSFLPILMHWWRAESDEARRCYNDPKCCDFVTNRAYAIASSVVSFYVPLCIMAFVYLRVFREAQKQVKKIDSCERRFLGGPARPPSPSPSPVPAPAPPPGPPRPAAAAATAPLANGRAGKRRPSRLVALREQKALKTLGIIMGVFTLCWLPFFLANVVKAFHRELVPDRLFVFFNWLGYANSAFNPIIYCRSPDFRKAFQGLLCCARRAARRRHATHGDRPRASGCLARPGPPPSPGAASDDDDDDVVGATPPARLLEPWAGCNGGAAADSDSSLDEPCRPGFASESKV
# Summary of the method: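 Cell-free radioligand displacement on receptor from human neuroepithelioma cells; 2 h after dosing, filter-based scintillation counting. Primary screen in duplicate at 25 uM, actives retested in concentration series; loss of signal vs DMSO baseline.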
# [9] = target: human Adrenergic, Alpha 2c Receptor (Adra2C), ADRA2C (gene 152) (UniProt P18825); test: NVS_GPCR_hAdra2C: NovaScreen (NVS) G Protein-Coupled Receptor Assay for human Adrenergic, Alpha 2c Receptor (Adra2C) (AID 2283259)
# Sequence of human Adrenergic, Alpha 2c Receptor (Adra2C), ADRA2C (gene 152) (P18825 whole entry, looked up): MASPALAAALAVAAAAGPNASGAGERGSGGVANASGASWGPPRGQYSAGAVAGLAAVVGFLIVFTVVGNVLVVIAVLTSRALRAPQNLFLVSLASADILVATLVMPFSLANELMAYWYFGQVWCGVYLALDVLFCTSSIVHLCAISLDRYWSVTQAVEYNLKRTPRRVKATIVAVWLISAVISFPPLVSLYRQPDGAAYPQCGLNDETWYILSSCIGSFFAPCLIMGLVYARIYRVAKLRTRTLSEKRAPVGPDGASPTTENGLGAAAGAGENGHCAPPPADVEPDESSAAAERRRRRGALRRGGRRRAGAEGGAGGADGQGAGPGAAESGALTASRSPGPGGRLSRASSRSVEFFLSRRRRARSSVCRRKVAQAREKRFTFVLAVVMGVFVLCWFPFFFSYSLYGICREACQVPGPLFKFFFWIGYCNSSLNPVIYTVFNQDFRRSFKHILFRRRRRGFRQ
# Summary of the method: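 Radioligand binding on Sf9-expressed receptor membranes, 1 h after chemical dosing, filter-based scintillation read-out. Loss of binding fitted positively versus DMSO; primary duplicate screen at 25 uM, actives retested in concentration series.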
# [10] = target: Beta-2 adrenergic receptor (Homo sapiens) (UniProt P07550); test: NVS_GPCR_hAdrb2: NovaScreen (NVS) G Protein-Coupled Receptor Assay for human Adrenergic, Beta 2 Receptor (Adrb2) (AID 2283261)
# Summary of the method: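 Filter-based radioligand binding using receptor prepared from CHO cells, 1 h incubation, scintillation counting. Primary screen in duplicate at 25 uM, actives retested in concentration series; loss of binding relative to DMSO.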
# [11] = target: human Adrenergic, Beta 3 Receptor (Adrb3), ADRB3 (gene 155) (UniProt P13945); test: NVS_GPCR_hAdrb3: NovaScreen (NVS) G Protein-Coupled Receptor Assay for human Adrenergic, Beta 3 Receptor (Adrb3) (AID 2283262)
# Summary of the method: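 Membranes from SK-N-MC cells pretreated with isoproterenol and 8-bromo-cAMP were used in a radioligand competitive displacement binding assay. Binding was read by filter-based scintillation counting 1 hour after dosing. Primary screening was in duplicate at 25 uM, with concentration series in follow-up.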
# [12] = target: Type-1 angiotensin II receptor (Homo sapiens) (UniProt P30556); test: NVS_GPCR_hAT1: NovaScreen (NVS) G Protein-Coupled Receptor Assay for human Angiotensin II receptor type 1 (AT1) (AID 2283263)
# Summary of the method: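 Membranes from KAN-TS cells; radioligand competitive displacement, 3 h, filtration and scintillation counting. Single-point duplicate screen at 25 uM, then concentration-response up to 50 uM for hits; loss of signal fitted versus DMSO.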
# [13] = target: human Endothelin Receptor Type B (ETB), EDNRB (gene 1910) (UniProt P24530); test: NVS_GPCR_hETB: NovaScreen (NVS) G Protein-Coupled Receptor Assay for human Endothelin Receptor Type B (ETB) (AID 2283267)
# Summary of the method: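 Human astrocytoma cell membranes; radioligand competitive binding read by filter scintillation counting 4 hours after dosing. Single-concentration duplicate screen at 25 uM, then singleton concentration-response up to 50 uM; loss of signal versus DMSO.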
# [14] = target: D(1A) dopamine receptor (Homo sapiens) (UniProt P21728); test: NVS_GPCR_hDRD1: NovaScreen (NVS) G Protein-Coupled Receptor Assay for human Dopamine Receptor D1 (DRD1) (AID 2283269)
# Sequence of D(1A) dopamine receptor (Homo sapiens) (P21728 whole entry, looked up): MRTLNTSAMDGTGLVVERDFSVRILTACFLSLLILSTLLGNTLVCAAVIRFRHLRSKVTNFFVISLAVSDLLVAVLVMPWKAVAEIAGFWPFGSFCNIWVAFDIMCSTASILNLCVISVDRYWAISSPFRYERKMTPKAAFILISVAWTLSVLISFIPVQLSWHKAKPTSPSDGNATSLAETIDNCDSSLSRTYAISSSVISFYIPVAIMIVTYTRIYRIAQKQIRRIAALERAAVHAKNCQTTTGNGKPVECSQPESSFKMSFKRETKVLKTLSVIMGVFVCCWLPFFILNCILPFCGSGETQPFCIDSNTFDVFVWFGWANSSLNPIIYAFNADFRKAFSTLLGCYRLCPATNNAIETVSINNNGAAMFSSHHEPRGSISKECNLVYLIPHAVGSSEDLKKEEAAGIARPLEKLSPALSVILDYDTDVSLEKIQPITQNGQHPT
# Summary of the method: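 Cell-free competition with radioligand, filter-trapped and scintillation-counted 1 h post-dose, using HEK293-derived human D1 preparation. Duplicate single-point testing at 25 uM first, then concentration series for actives; DMSO served as baseline, loss-of-signal scored.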
# [15] = target: Muscarinic acetylcholine receptor M1 (Homo sapiens) (UniProt P11229); test: NVS_GPCR_hM1: NovaScreen (NVS) G Protein-Coupled Receptor Assay for human Muscarinic, M1 Receptor (AID 2283270)
# Summary of the method: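 Cell-free radioligand displacement using membrane protein extracted from CHO cells, read by filter-based scintillation counting 1 h after dosing. Loss of bound signal fitted versus DMSO; primary screen single concentration 25 uM in duplicate, actives followed by concentration series.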
# [16] = target: Muscarinic acetylcholine receptor M2 (Homo sapiens) (UniProt P08172); test: NVS_GPCR_hM2: NovaScreen (NVS) G Protein-Coupled Receptor Assay for human Muscarinic, M2 Receptor (AID 2283273)
# Sequence of Muscarinic acetylcholine receptor M2 (Homo sapiens) (P08172 whole entry, looked up): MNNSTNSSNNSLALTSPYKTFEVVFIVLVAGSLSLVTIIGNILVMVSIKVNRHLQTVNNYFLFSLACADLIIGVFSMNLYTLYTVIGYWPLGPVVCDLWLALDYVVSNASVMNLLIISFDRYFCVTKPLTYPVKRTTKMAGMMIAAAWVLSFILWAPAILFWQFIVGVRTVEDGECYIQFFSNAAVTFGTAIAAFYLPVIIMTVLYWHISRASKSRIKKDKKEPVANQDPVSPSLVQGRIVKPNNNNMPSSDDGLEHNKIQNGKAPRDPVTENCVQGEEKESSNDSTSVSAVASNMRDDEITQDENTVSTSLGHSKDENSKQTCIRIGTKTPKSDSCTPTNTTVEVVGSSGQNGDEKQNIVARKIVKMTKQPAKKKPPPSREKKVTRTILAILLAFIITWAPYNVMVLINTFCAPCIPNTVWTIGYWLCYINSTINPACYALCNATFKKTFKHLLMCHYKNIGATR
# Summary of the method: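 Cell-free radioligand binding using membranes from CHO cells expressing the receptor; filter-based scintillation counting after 1 hour of compound exposure. Loss of specific binding relative to DMSO baseline; primary screen at 25 uM in duplicate, actives then run in concentration series.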
# [17] = target: human Histamine 1 Receptor (H1), HRH1 (gene 3269) (UniProt P35367); test: NVS_GPCR_hH1: NovaScreen (NVS) G Protein-Coupled Receptor Assay for human Histamine 1 Receptor (H1) (AID 2283268)
# Summary of the method: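 Cell-free radioligand displacement at human H1 receptor, 1 h, filter scintillation counting; primary screen 25 uM in duplicate, hits in concentration series; loss of binding fitted vs DMSO.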
smiles,measurement,setting,value
CC(C)(O)C(=O)Nc1ccc([N+](=O)[O-])c(C(F)(F)F)c1,outcome,[1],inactive
CCNc1nc(NC(C)C)nc(SC)n1,AC50,[2],13.7 µM (active)
same,AC50,[3],10 µM (active)
COc1ccc(O)c(C(C)(C)C)c1,AC50,[4],25 µM (active)
same,outcome,[5],inactive
same,outcome,[6],inactive
same,AC50,[7],25 µM (active)
Oc1ccc(C(c2ccc(O)cc2)(C(F)(F)F)C(F)(F)F)cc1,AC50,[1],14 µM (active)
same,AC50,[4],0.352 µM (active)
same,AC50,[2],16.6 µM (active)
same,AC50,[5],5.73 µM (active)
same,AC50,[3],25 µM (active)
same,AC50,[8],19.3 µM (active)
same,AC50,[9],10.7 µM (active)
same,AC50,[10],25 µM (active)
same,outcome,[11],inactive
same,outcome,[12],inactive
same,AC50,[6],14.1 µM (active)
same,AC50,[7],9.39 µM (active)
same,outcome,[13],inactive
same,AC50,[14],2.86 µM (active)
same,AC50,[15],37 µM (active)
same,outcome,[16],inactive
Cc1cc(-c2ccc(N)c(C)c2)ccc1N,outcome,[7],inactive
same,outcome,[17],inactive
O=C(N[C@H]1CN2CCC1CC2)c1cc2ccoc2cn1,outcome,[1],inactive
same,AC50,[16],25 µM (active)
CCC(C)(c1ccc(O)cc1)c1ccc(O)cc1,outcome,[1],inactive
same,AC50,[4],6.29 µM (active)
same,AC50,[2],25 µM (active)
same,AC50,[5],15.9 µM (active)
same,AC50,[14],11.3 µM (active)
O=C(O)C(F)(F)C(F)(F)C(F)(F)C(F)(F)C(F)(F)C(F)(F)C(F)(F)C(F)(F)C(F)(F)F,AC50,[5],16.4 µM (active)
same,AC50,[3],7.6 µM (active)
same,AC50,[8],21.3 µM (active)
same,AC50,[9],10.9 µM (active)
same,AC50,[6],25 µM (active)
same,AC50,[14],16.8 µM (active)
Oc1ccc(Cl)cc1Cl,outcome,[4],inactive

# Source: PubChem BioAssay (EPA / NIEHS)
